Consider 15 molecules from PubChem BioAssay.

Active and inactive are the calls of the source.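 The calls were made as follows: active = fluorescence slope higher than the sample average by over 3 SD (cut at about -0.22 in these data, passing the limit was not always enough); inactive = the rest.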

The target in the assay is Voltage-gated potassium channel subunit beta-2 (Rattus norvegicus) (UniProt P62483). The assay is described as follows: KvBeta enzyme negative modulators, primary screen, biochemical, NADPH fluorescence (AID 622).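 Also: slope of raw intensity against log time taken from 70 to 1610 s.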 To be noted: recombinant KvBeta, 4-cyanobenzaldehyde reduction, at 10 µM, stronger effect = higher value.
Sequence of Voltage-gated potassium channel subunit beta-2 (Rattus norvegicus) (P62483 whole entry, looked up): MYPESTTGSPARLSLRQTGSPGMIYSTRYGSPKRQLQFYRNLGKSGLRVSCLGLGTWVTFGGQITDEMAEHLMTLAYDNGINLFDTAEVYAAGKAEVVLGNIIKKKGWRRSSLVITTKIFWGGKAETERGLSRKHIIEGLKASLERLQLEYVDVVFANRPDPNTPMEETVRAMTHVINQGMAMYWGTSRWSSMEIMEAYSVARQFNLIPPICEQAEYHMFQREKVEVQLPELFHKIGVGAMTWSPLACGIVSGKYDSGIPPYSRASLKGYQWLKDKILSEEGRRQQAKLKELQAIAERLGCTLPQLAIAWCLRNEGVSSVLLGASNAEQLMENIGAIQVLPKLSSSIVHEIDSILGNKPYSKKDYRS
Regarding `CC1CCc2nn(CC(=O)NCc3ccc(F)cc3)cc2C1` (stereo not given), the fluorescence slope is -0.628 (inactive).
In the case of `CC1CN(C2CCCCC2)c2nc3c(c(=O)[nH]c(=O)n3C)n2C1` (stereo not given), the fluorescence slope was -0.642 (inactive).
Consider `Cc1ccc(Nc2nc(Oc3ccc(=O)[nH]n3)nc(N(C)C)n2)cc1`, for which the fluorescence slope is -0.498 (inactive).
For the molecule `O=C(Nc1ccc(F)cc1)N(Cc1ccco1)Cc1cc2cc3c(cc2[nH]c1=O)OCO3`, the fluorescence slope was -0.418 (inactive).
To `COc1cccc(C(=O)Nc2c(C(N)=O)oc3ccccc23)c1` belongs -0.545 (inactive).
Regarding `O=C(C1CCCN1S(=O)(=O)c1cccc2cccnc12)N1CCn2c1nc1ccccc12` (stereo not given), the fluorescence slope was -0.63 (inactive).
`O=C(NCCSCc1ccco1)Nc1cccc(Cl)c1`: the fluorescence slope was -0.673 (inactive).
On to `CC(=O)Nc1nc2c(c3c1c(=O)oc1ccccc13)CC(C)CC2` (stereo not given), for which the fluorescence slope was -0.457 (inactive).
`O=c1/c(=C/c2ccco2)sc2nc(-c3ccccc3Br)nn12`: the fluorescence slope is -0.585 (inactive).
`CCOC(=O)Cn1c(S(=O)(=O)Cc2ccccc2)nc2ccccc21`: the fluorescence slope was -0.579 (inactive).
For `CCn1c(SCC(=O)Nc2ccccc2F)nc2c(c1=O)SC(C)C2` (stereo not given), the fluorescence slope is -0.554 (inactive).
With `Nc1cccc2c1C(=O)N(c1ccccc1)C2=O`, the fluorescence slope is -0.0636 (active).
Regarding `COCCn1c(=O)[nH]c2cc(C(=O)N3CCN(Cc4ccc5c(c4)OCO5)CC3)ccc2c1=O`, the fluorescence slope was -0.643 (inactive).
Take `O=C(Cn1nnc(-c2ccc(S(=O)(=O)N3CCCC3)cc2)n1)NCC1CCCO1` (stereo not given): the fluorescence slope was -0.481 (inactive).
To `O=C(CN(Cc1ccco1)C(=O)c1cc(=O)[nH]c2ccccc12)Nc1ccccc1Br` belongs -0.58 (inactive).
